Screening data: PubChem, Broad Institute
Vaccinia stage – blocks a specific stage of Vaccinia orthopoxvirus infection; Vaccinia-infected cells, mCherry/Venus stage reporter fluorescence; stronger effect = lower value; 89,000 compounds, 0.01% hits; activity change (mCherry), % (test concentration not listed); in the data active = activity change below about -37%, passing the limit was not always enough; tested in A549 cells
The depositor's hits bear a star. The sample as a whole holds a higher share of hits than the screen did.

SMILES | Vaccinia stage
COc1ccccc1CN1CC[C@H]2[C@H](CO)Nc3ccc(-c4ccc(C(=O)N(C)C)cc4)cc3[C@H]21 | -40*
C[C@@H]1CN([C@@H](C)CO)S(=O)(=O)c2ccc(-c3cccc(C#N)c3)cc2O[C@H]1CN(C)Cc1cccc(F)c1 | -14
C[C@H](CO)N1C[C@H](C)[C@H](CN(C)Cc2ccccc2)OCc2cnnn2CCCC1=O | 5
C[C@H](NC(=O)C[C@@H]1CC[C@@H]2[C@H](COC[C@H](O)CN2C(=O)Nc2ccccc2)O1)c1ccccc1 | -1
CNC(=O)C[C@H]1CC[C@@H]2[C@H](COc3ccc(NC(=O)Nc4ccccc4)cc3C(=O)N2C)O1 | 13
C[C@@H]1CN([C@H](C)CO)C(=O)c2cc(NC(=O)C3CCCCC3)ccc2O[C@@H](C)CCCCO[C@H]1CN(C)C(=O)c1ccccc1 | 9
CN1C(=O)c2cc(NC(=O)Cc3cccs3)ccc2OC[C@H]2O[C@H](CC(=O)O)CC[C@H]21 | -9
O=S(=O)(c1ccccc1)N1CCCCN2[C@@H](CO)[C@H](c3ccc(-c4ccccc4)cc3)[C@@H]2C1 | 14
Cc1ccc(S(=O)(=O)NCC[C@@H]2CC[C@H](NC(=O)Nc3cccc(F)c3)[C@@H](CO)O2)cc1 | -29
C[C@@H]1CN([C@@H](C)CO)S(=O)(=O)c2ccc(C#CC3(O)CCCC3)cc2O[C@@H]1CN(C)C(=O)Nc1ccccc1 | -5
COc1ccccc1-c1cnc2c(c1)C(=O)N([C@H](C)CO)C[C@H](C)[C@@H](CN(C)C(C)=O)O2 | 17
CO[C@@H]1CN(C)C(=O)c2ccc(NC(=O)c3ccc(F)cc3)cc2OC[C@@H](C)N(C(=O)c2ccc(F)cc2)C[C@@H]1C | -5
CCCN(C)C[C@@H]1OCCCC[C@H](C)Oc2ccc(NC(=O)CCC(F)(F)F)cc2C(=O)N([C@@H](C)CO)C[C@@H]1C | -8
Cc1noc(C)c1NC(=O)Nc1ccc2c(c1)CC(=O)N([C@@H](C)CO)C[C@@H](C)[C@@H](CN(C)CC1CC1)O2 | 5
CN(C)C(=O)C[C@@H]1C=C[C@@H](NC(=O)NC2CCCC2)[C@@H](CO)O1 | 9
COc1ccc2c3c([nH]c2c1)[C@H](CO)N(Cc1ccncc1)CC31CN(CC2CCOCC2)C1 | 22
C[C@@H]1CCCCO[C@@H](CN(C)C(=O)C2CCCCC2)[C@H](C)CN([C@@H](C)CO)C(=O)c2cc(NC(=O)C3CCCCC3)ccc2O1 | -21
C[C@H]1CN([C@@H](C)CO)C(=O)c2cccc(NS(=O)(=O)c3ccc(F)cc3)c2O[C@H]1CN(C)Cc1ccc(C(=O)O)cc1 | 26
O=C(C[C@H]1C=C[C@H](NC(=O)Nc2cc(F)ccc2F)[C@H](CO)O1)NCc1ccccn1 | 1
CN(C)C(=O)c1ccc(-c2cccc(-c3nc(C(=O)NC4CCCCC4)cc4c3[C@@H](CCO)N([S@](=O)C(C)(C)C)C4)c2)cc1 | -51*
Cc1ccc(S(=O)(=O)Nc2ccc3c(c2)C(=O)N([C@@H](C)CO)C[C@H](C)[C@H](CN(C)S(=O)(=O)c2c(C)noc2C)O3)cc1 | 14
COc1ccccc1CN1CC[C@@H]2[C@@H](CO)Nc3ccc(-c4ccc(C(=O)N(C)C)cc4)cc3[C@@H]21 | -39*
CCN1[C@@H]2c3ccc(C4=CCCCC4)c(=O)n3C[C@H]1[C@H](CO)[C@H]2C(=O)N1CCc2ccccc2C1 | 17
C[C@@H]1CN([C@@H](C)CO)C(=O)c2cc(NC(=O)CCCN(C)C)ccc2O[C@@H](C)CCCCO[C@@H]1CN(C)C(=O)Cc1ccccc1 | 23
CO[C@@H]1CN(C)C(=O)c2cc(NC(=O)c3nc4ccccc4s3)ccc2OC[C@@H](C)N(Cc2ccccc2)C[C@H]1C | -9
SMILES | Vaccinia stage
COc1ccc2c3c([nH]c2c1)[C@H](CO)N(C(=O)Nc1ccc(F)cc1)CC31CCN(CC2CC2)CC1 | -21
COc1ccc(NC(=O)Nc2ccc3c(c2)C(=O)N([C@@H](C)CO)C[C@@H](C)[C@@H](CN(C)Cc2ccccc2)O3)cc1 | -29
CN(C)C(=O)c1ccc(-c2cccc(-c3nc(C(=O)NC4CCC4)cc4c3[C@@H](CCO)N([S@](=O)C(C)(C)C)C4)c2)cc1 | -11
CC(=O)NC[C@@H]1[C@@H](c2ccc(-c3cccc(F)c3)cc2)[C@H](CO)N1C(C)=O | 11
CCS(=O)(=O)N1[C@H](CO)[C@H](c2ccc(C3=CCCCC3)cc2)[C@@H]1C#N | 3
C[C@@H]1CN([C@@H](C)CO)C(=O)c2cccc(NS(C)(=O)=O)c2O[C@H]1CN(C)Cc1ccncc1 | 15
Cc1ccc(S(=O)(=O)N(C)C[C@H]2Oc3cc(C#Cc4ccncc4)ccc3S(=O)(=O)N([C@@H](C)CO)C[C@H]2C)cc1 | -46*
CN(C)C(=O)c1ccc(-c2ccc3c(c2)[C@@H]2[C@@H](CCN2Cc2ccc4c(c2)OCO4)[C@H](CO)N3)cc1 | -29
COc1ccc2c3c(n(C)c2c1)[C@H](CO)N(Cc1cccnc1)CC31CN(C(=O)NC(C)C)C1 | 3
Cc1ccccc1S(=O)(=O)N1C[C@@H](O)COC[C@@H]2O[C@H](CC(=O)NCCc3ccccc3)CC[C@H]21 | -12
O=C(C[C@@H]1CC[C@@H]2[C@H](COC[C@@H](O)CN2Cc2cc(F)ccc2F)O1)NCc1ccccc1 | 7
O=C(C[C@H]1C[C@@H]2c3cc(NC(=O)Nc4ccccc4F)ccc3O[C@@H]2[C@H](CO)O1)NCC(F)(F)F | 14
CCCNC(=O)Nc1ccc2c(c1)OC[C@H](C)N(C(=O)c1ccccc1F)C[C@H](C)[C@@H](OC)CN(C)C2=O | 6
C[C@H](CO)N1C[C@H](C)[C@H](CN(C)S(=O)(=O)c2ccc(F)cc2)Oc2cc(C#Cc3ccncc3)ccc2S1(=O)=O | -20
CC(C)NC(=O)N(C)C[C@@H]1Oc2c(NC(=O)Nc3ccccc3)cccc2C(=O)N([C@@H](C)CO)C[C@H]1C | 1
CN1C(=O)c2cc(NC(=O)NC3CCCC3)ccc2OC[C@@H]2O[C@H](CC(=O)NC3CCC3)CC[C@H]21 | 3
C[C@@H]1CN([C@H](C)CO)C(=O)c2cccc(NS(=O)(=O)c3ccc(F)cc3)c2O[C@@H]1CN(C)C(=O)Nc1cccc2ccccc12 | 3
C[C@H]1CN([C@@H](C)CO)C(=O)c2cc(NC(=O)NC3CCCCC3)ccc2O[C@@H]1CN(C)Cc1ccncc1 | 3
Cc1ccc(S(=O)(=O)Nc2cccc3c2O[C@H](CN(C)S(=O)(=O)c2cccs2)[C@H](C)CN([C@@H](C)CO)C3=O)cc1 | -6
CN(C)C(=O)c1ccc(-c2cccc(-c3nc(C(=O)NCc4ccccc4)cc4c3[C@H](CCO)N([S@@](=O)C(C)(C)C)C4)c2)cc1 | -24
O=C1C2C=C(I)[C@H](C[C@@H]2OCCCCCCO)[C@@]12CO2 | 11
COCC(=O)N(C)C[C@@H]1Oc2cc(-c3ccc(F)cc3)ccc2S(=O)(=O)N([C@@H](C)CO)C[C@H]1C | -1
COc1cccc(S(=O)(=O)N[C@H]2CC[C@H](CCn3cc(-c4ccc(F)cc4)nn3)O[C@H]2CO)c1 | -10
O=C(Nc1ccc2c(c1)[C@@H]1C[C@H](CC(=O)N3CCc4ccccc4C3)O[C@@H](CO)[C@@H]1O2)c1ccc2c(c1)OCO2 | -21
Cc1ccccc1S(=O)(=O)N[C@@H]1CC[C@@H](CCn2cc(-c3ccccc3)nn2)O[C@@H]1CO | -7
O=S(=O)(NCC[C@@H]1CC[C@H](NS(=O)(=O)c2cccc(Cl)c2)[C@@H](CO)O1)c1cccc(F)c1 | -31
